{"source": "ChEMBL document CHEMBL4513216", "about": "“Probing the Open Global Health Chemical Diversity Library for Multistage-Active Starting Points for Next-Generation Antimalarials” (ACS Infect Dis, 2020)", "note": "Hit rate of the full screen: of about 69,000 compounds, about 8,600 (12%) showed an effect of 50% or more. For the sample, strong results were picked, then their nearest neighbours and some compounds at random."}
{"system": "Plasmodium berghei", "assay": "Screen against P. berghei liver stage (PbLuc), transformed with Luciferase, at 10uM", "type": "functional, HepG2", "conditions": "tested at 10 uM", "units": {"INHIBITION": "%"}}
{"molecule": "CNc1cnc(CC2COCCN(Cc3cccc(C)n3)C2)cn1", "note": "(stereo not drawn)", "INHIBITION": 3.48}
{"molecule": "Cc1noc(C)c1CN(C)C(=O)Cn1c(=O)n(C)c2ccccc21", "INHIBITION": 26.8}
{"molecule": "CCC(C)(C)NC(=O)C[S+]([O-])Cc1csc(C2CCCC2)n1", "note": "(stereo not drawn)", "INHIBITION": 63.8}
{"molecule": "CN1CCCN(C(=O)c2nc3c(o2)CN(C(=O)c2cccnc2)C3)CC1", "INHIBITION": 1.9}
{"molecule": "c1ccc(-n2ccc(CN3CCCC3Cn3cccn3)n2)cc1", "note": "(stereo not drawn)", "INHIBITION": 36.4}
{"molecule": "Cc1nn(C)c(N2CCOCC2)c1CNCc1ccc(CO)c(F)c1", "INHIBITION": -35.7}
{"molecule": "O=C(O)Cc1cn2cc(C(F)(F)F)ccc2n1", "INHIBITION": 7.38}
{"molecule": "COCCN1CCN(Cc2c(C3CCNCC3)[nH]c3ncccc23)CC1", "INHIBITION": -12.9}
{"molecule": "CN(C)CC1CN(Cc2nc(-c3cccnc3)no2)CCO1", "note": "(stereo not drawn)", "INHIBITION": -50.5}
{"molecule": "CC(NC(=O)N1CCCN(Cc2cccs2)CC1)c1cccnc1", "note": "(stereo not drawn)", "INHIBITION": 6.92}
{"molecule": "c1ccc(Cc2noc(CN3CCOC(Cn4cccn4)C3)n2)cc1", "note": "(stereo not drawn)", "INHIBITION": 24}
{"molecule": "CC(=O)Nc1cccc(OCCNC(=O)N(C)Cc2ccncc2)c1", "INHIBITION": 57.7}
{"molecule": "O=S1(=O)[C@@H](c2ccccc2)[C@H](CO)CN1C1CC1", "INHIBITION": -1.99}
{"molecule": "COC(=O)c1ccc(NC(C)c2ccc3c(c2)CC(=O)N3)nn1", "note": "(stereo not drawn)", "INHIBITION": -4.12}
{"molecule": "Cc1cc(NC(=O)c2ccc(F)cc2Br)n(C)n1", "INHIBITION": -18.5}
{"molecule": "Cc1c(Br)cccc1S(=O)(=O)NCc1ccnn1C", "INHIBITION": 37.1}
{"molecule": "Cc1nc(C)n(CC2CCCN(Cc3cccc(F)c3F)C2)n1", "note": "(stereo not drawn)", "INHIBITION": 31.2}
{"molecule": "O=C(CCc1ccc(-c2ccccc2)[nH]1)N1CCCC(n2ccnc2)C1", "note": "(stereo not drawn)", "INHIBITION": 3.5625}
{"molecule": "O=C1CC2(CCN(c3nncs3)C2)CN1c1ccc2c(c1)OCCO2", "note": "(stereo not drawn)", "INHIBITION": -7.29}
{"molecule": "CC(C)Cc1cc(NC(=O)c2ccc(=O)[nH]n2)n(C)n1", "INHIBITION": 40.3}
{"molecule": "CN1CCc2c(C#N)c(NCCc3ccccc3)n3cnnc3c2C1", "INHIBITION": 60.7}
{"molecule": "CC(=O)NC(CC(=O)Nc1ccc(C)cn1)c1ccccc1", "note": "(stereo not drawn)", "INHIBITION": 27.6}
{"molecule": "CN(C)CC(=O)N1CCC2(CCN(Cc3cccc(F)c3)CC2)C1", "INHIBITION": 9.97}
{"molecule": "COCCN(CCOC)C(=O)c1c[nH]nc1-c1cccc(F)c1", "INHIBITION": -3.24}
{"molecule": "CC1=C(C#N)C(=O)N(C)C(=O)/C1=C\\C1=Cc2ccccc2OC1", "INHIBITION": 92.5}
{"molecule": "COCCN1CC2(CCOCC2)c2cc(NC(=O)C3CC=CC3)ccc21", "INHIBITION": 76.5}
{"molecule": "O=C(c1ccc(N2CCCC2)nc1)N1CCCC(c2nccs2)C1", "note": "(stereo not drawn)", "INHIBITION": 17.2}
{"molecule": "CN1CCOC(CNCc2coc(-c3ccccc3)n2)C1", "note": "(stereo not drawn)", "INHIBITION": 22.5}
{"molecule": "Cc1nc(C2CCCN2CCCS(N)(=O)=O)no1", "note": "(stereo not drawn)", "INHIBITION": 22.5}
{"molecule": "CC(CN1CCOC1=O)NC(=O)c1cccc(Cl)c1Cl", "note": "(stereo not drawn)", "INHIBITION": -28.9}
{"molecule": "CNC(=O)CN1CCOCC2(CCCN(Cc3ccc(F)cc3)C2)C1", "note": "(stereo not drawn)", "INHIBITION": 53.1}
{"molecule": "N#Cc1ccc(CN(CC(N)=O)C2CCCC2)c(Br)c1", "INHIBITION": 90.2}
{"molecule": "NCC(=O)N1CCCC1c1n[nH]cc1-c1ccccc1F", "note": "(stereo not drawn)", "INHIBITION": 10.9}
{"molecule": "CN1CCO[C@@H]2CN(C(=O)c3ccc4ncccc4c3)CC[C@@H]2C1", "INHIBITION": 58.4}
{"molecule": "c1cnc(N2CCCC3(CCN(c4ncccn4)C3)C2)nc1", "note": "(stereo not drawn)", "INHIBITION": 44.8}
{"molecule": "Cc1cc(-c2cc(N)c(=O)n(CC(=O)N3CCCC(C)C3)n2)c(C)o1", "note": "(stereo not drawn)", "INHIBITION": 22.35}
{"molecule": "Cc1ccc(C(=O)N2CC[C@@]3(C[C@@H](NS(C)(=O)=O)CCO3)C2)s1", "INHIBITION": 50.9}
{"molecule": "Cc1ncsc1C(=O)N1CCN(CCC(C)C)CC1", "INHIBITION": 53.7}
{"molecule": "O=C(Nc1cncc(Br)c1O)c1ccon1", "INHIBITION": 83.2}
{"molecule": "COCc1nn(C(C)C)c2c1CCN(Cc1ccccn1)C2", "INHIBITION": -18.4}
{"molecule": "CC(c1nc(C2CC2)no1)N1CCN(CCN2CCCC2=O)CC1", "note": "(stereo not drawn)", "INHIBITION": -65.2}
{"molecule": "CCCC(C#N)NC(=O)c1cc(Br)c2c(c1)OCCO2", "note": "(stereo not drawn)", "INHIBITION": 60.5}
{"molecule": "CCOc1cc(NC(=O)C2CC(=O)N(c3cccc(OC)c3)C2)ncn1", "note": "(stereo not drawn)", "INHIBITION": 45.7}
{"molecule": "Cc1cccc(N(CC(=O)N2CCCCC2)Cc2ccno2)c1", "INHIBITION": 36.2}
{"molecule": "Cc1cc(CC(=O)NC2CCCN(c3ccccc3F)C2=O)n[nH]1", "note": "(stereo not drawn)", "INHIBITION": 13.6}
{"molecule": "CC(C)(C)c1cnc(CN2CCN(c3ncccn3)CC2)o1", "INHIBITION": 24.3}
{"molecule": "CCC(O)CN1CCN(C(=O)Cc2ccccc2Cl)CC1", "note": "(stereo not drawn)", "INHIBITION": 18.625}
{"molecule": "CCCC(=O)N1CCCC(C(=O)c2cnn(-c3ccc(F)cc3)c2N)C1", "note": "(stereo not drawn)", "INHIBITION": 17.35}
{"molecule": "CC(O)CN1CCN(C(=O)c2ccc(CN(C)C)cc2)CC1", "note": "(stereo not drawn)", "INHIBITION": 10}
{"molecule": "Cc1csc(CN2CCC[C@]3(C[C@H](OCC4CC4)CO3)C2)n1", "INHIBITION": 1.48}
{"molecule": "c1cncc(CN2CC(Cc3nccc4cc[nH]c34)C2)c1", "INHIBITION": 19.3}
{"molecule": "Cc1noc([C@H]2C[C@@H]3CCN(c4nnc(C)s4)C[C@H]3O2)n1", "INHIBITION": 39.5}
{"molecule": "CC(C)c1nnc2ccc(N3CCCC(C(=O)Nc4nccs4)C3)nn12", "note": "(stereo not drawn)", "INHIBITION": 29}
